Measured values: the antibiotic and cytotoxicity screens of Wong et al. (2023)
The campaign covered roughly 39,000 compounds. About 1,500 (3.8%) were called active. The sample as a whole holds a higher share of actives than the screen did.

Test system: HSkMC (human skeletal muscle cells)
Experiment: cytotoxicity call (relative viability < 0.9)
Conditions: 10 µM

Row | SMILES | cytotoxicity call
1 | C=CC(=O)N[C@@H]1c2ccccc2C[C@@H]1O | inactive
2 | CC(=CCO)CCC(C)CCCC(C)CCCC(C)C (stereo not given) | active
3 | Cc1ccc(S(=O)(=O)Nc2ccc3c(c2)C(=O)N([C@@H](C)CO)C[C@@H](C)[C@@H](CN(C)C(=O)NC2CCCCC2)OCCCC[C@H](C)O3)cc1 | inactive
4 | Cn1c2c(c(=S)[nH]c1=O)CCC2 | inactive
5 | C[C@@H]1CN([C@H](C)CO)C(=O)c2cc(Br)cnc2O[C@H]1CN(C)Cc1ccc2c(c1)OCO2 | inactive
6 | C[C@@H]1CN([C@H](C)CO)C(=O)c2cc(NC(=O)Nc3ccc(C(F)(F)F)cc3)ccc2O[C@@H]1CN(C)C(=O)Nc1ccc(F)cc1 | active
7 | CC(C)=CCc1c(O)cc2oc(C)cc(=O)c2c1O | inactive
8 | Cc1ccc(S(=O)(=O)Nc2ccc3c(c2)CC(=O)N([C@@H](C)CO)C[C@@H](C)[C@@H](CN(C)Cc2ccc(Cl)c(Cl)c2)O3)cc1 | active
9 | COc1ccc(CN(C)C[C@H]2OCCCC[C@H](C)Oc3ccc(NC(=O)Nc4ccc(C(F)(F)F)cc4)cc3C(=O)N([C@@H](C)CO)C[C@@H]2C)cc1 | active
10 | COCC(=O)Nc1ccc2c(c1)C(=O)N(C)[C@H]1CC[C@@H](CC(=O)NCc3ccccc3Cl)O[C@@H]1CO2 | inactive
11 | O=C(CCCN1CCC(O)(c2ccc(Br)cc2)CC1)c1ccc(F)cc1 | inactive
12 | COc1ccc(NC(=O)N(C)C[C@@H]2Oc3c(NC(=O)C4CC4)cccc3C(=O)N([C@@H](C)CO)C[C@@H]2C)cc1 | inactive
13 | C[C@@H]1CN([C@H](C)CO)C(=O)c2cc(NS(=O)(=O)c3ccccc3)ccc2O[C@@H](C)CCCCO[C@H]1CN(C)Cc1ccc(Cl)c(Cl)c1 | inactive
14 | COc1ccc(NC(=O)Nc2ccc3c(c2)C(=O)N([C@@H](C)CO)C[C@H](C)[C@@H](CN(C)C(=O)Nc2ccc(F)cc2)OCCCC[C@H](C)O3)cc1 | inactive
15 | CO[C@@H]1CN(C)C(=O)c2ccc(NC(=O)Nc3ccccc3)cc2OC[C@@H](C)N(C(=O)CN(C)C)C[C@H]1C | inactive
16 | CO[C@H]1CN(C)C(=O)c2ccc(NS(=O)(=O)c3cn(C)cn3)cc2OC[C@@H](C)N(CC2CC2)C[C@@H]1C | inactive
17 | O=C(C[C@H]1C[C@@H]2c3cc(NC(=O)c4ccc5c(c4)OCO5)ccc3O[C@@H]2[C@H](CO)O1)NCc1ccc(Oc2ccccc2)cc1 | inactive
18 | CCc1cccc(C(C)C)c1NC(=O)Nc1ccccc1 | inactive
19 | COC(=O)C[C@@H]1CC[C@@H]2[C@H](COC[C@H](O)CN2S(=O)(=O)c2ccc(F)cc2)O1 | inactive
20 | CC(C)NC(=O)Nc1ccc2c(c1)CC(=O)N([C@@H](C)CO)C[C@H](C)[C@@H](CN(C)S(=O)(=O)c1ccc(Cl)cc1)O2 | inactive
21 | C[C@H]1CN([C@@H](C)CO)C(=O)Cc2cc(NC(=O)Nc3ccc(C(F)(F)F)cc3)ccc2O[C@H]1CN(C)Cc1ccc(Oc2ccccc2)cc1 | active
22 | COc1ccc([Si](C)(C)[C@@H]2[C@@H](CC(=O)N3Cc4ccccc4C[C@H]3CO)O[C@]3(C(=O)N(Cc4ccc(N5CCC5=O)cc4)c4ccccc43)[C@H]2C)cc1 | inactive
23 | C[C@H]1CN([C@@H](C)CO)C(=O)c2cccc(NC(=O)Nc3ccc(C(F)(F)F)cc3)c2O[C@H]1CN(C)C(=O)Nc1ccc(F)cc1 | inactive
24 | CO[C@@H]1CN(C)C(=O)c2ccc(NC(=O)NC(C)C)cc2OC[C@@H](C)N(Cc2ccc(-c3ccccn3)cc2)C[C@H]1C | inactive

Row | SMILES | cytotoxicity call
25 | C[C@H](CO)N1C[C@H](C)[C@H](CN(C)S(=O)(=O)c2ccc(F)cc2)Oc2ccc(NS(=O)(=O)c3ccc(F)cc3)cc2C1=O | inactive
26 | Cc1noc(C)c1S(=O)(=O)N(C)C[C@H]1Oc2ccc(NC(=O)Cn3cnnn3)cc2C(=O)N([C@H](C)CO)C[C@H]1C | active
27 | COc1ccc(-c2cnc3c(c2)C(=O)N([C@@H](C)CO)C[C@H](C)[C@H](CN(C)C(=O)Cc2ccccn2)O3)cc1 | inactive
28 | CC(C)C#Cc1cnc2c(c1)C(=O)N([C@@H](C)CO)C[C@H](C)[C@H](CN(C)C(=O)c1ccc3c(c1)OCO3)O2 | inactive
29 | C[C@H](CO)N1C[C@H](C)[C@H](CN(C)C(=O)c2cnccn2)Oc2ncc(-c3cccc(C#N)c3)cc2C1=O | inactive
30 | C[C@H](CO)N1C[C@H](C)[C@H](CN(C)Cc2ccc(Cl)c(Cl)c2)Oc2ccc(NC(=O)Nc3ccccc3)cc2CC1=O | active
31 | COCC(=O)N(C)C[C@H]1Oc2cc(C#CCN(C)C)ccc2S(=O)(=O)N([C@H](C)CO)C[C@H]1C | inactive
32 | C[C@H](CO)N1C[C@H](C)[C@H](CN(C)C(=O)Nc2ccc(C(F)(F)F)cc2)OCCCC[C@H](C)Oc2ccc(NC(=O)Nc3ccc(C(F)(F)F)cc3)cc2C1=O | active
33 | Cc1ccc(S(=O)(=O)Nc2ccc3c(c2)CC(=O)N([C@H](C)CO)C[C@H](C)[C@@H](CN(C)Cc2ccc(Cl)c(Cl)c2)O3)cc1 | inactive
34 | C[C@H]1CN([C@@H](C)CO)C(=O)c2c(c3ccccc3n2C)-c2ccccc2CO[C@@H]1CN(C)Cc1ccc(C(F)(F)F)cc1 | inactive
35 | COCC#Cc1ccc2c(c1)O[C@@H](CN(C)S(=O)(=O)c1ccc(F)cc1)[C@@H](C)CN([C@@H](C)CO)S2(=O)=O | active
36 | COc1ccc(CN(C)C[C@@H]2Oc3c(NC(=O)Nc4ccc(C(F)(F)F)cc4)cccc3C(=O)N([C@@H](C)CO)C[C@H]2C)cc1 | active
37 | CCCCCCCCCCCCCCCC[N+](C)(C)C | active
38 | C=CCNC(=O)[C@@H]1[C@H]2C(=O)O[C@H](c3ccccc3)[C@H](c3ccccc3)N2[C@H](c2ccc(OCCO)cc2)[C@@]12C(=O)Nc1ccc(C#CC3=CCCCC3)cc12 | inactive
39 | C[C@H]1CN([C@@H](C)CO)C(=O)c2cccc(NC(=O)Nc3ccc(F)cc3)c2O[C@H]1CN(C)CC1CCCCC1 | inactive
40 | O=C1O[C@@H](c2ccccc2)[C@@H](c2ccccc2)N2[C@@H](c3ccc(OCCO)cc3)[C@]3(C(=O)Nc4ccc(C#CC5(O)CCCCCC5)cc43)[C@@H](C(=O)Nc3nc4ccccc4s3)[C@H]12 | inactive
41 | COc1ccccc1-c1cnc2c(c1)C(=O)N([C@H](C)CO)C[C@@H](C)[C@H](CN(C)C(=O)c1cccnc1)O2 | inactive
42 | Cc1noc(C)c1NC(=O)Nc1ccc2c(c1)C(=O)N([C@@H](C)CO)C[C@H](C)[C@H](CN(C)C(=O)Nc1ccc(F)cc1)OCCCC[C@H](C)O2 | inactive
43 | C[C@H]1CCCCO[C@H](CN(C)Cc2ccc(Cl)c(Cl)c2)[C@@H](C)CN([C@@H](C)CO)C(=O)c2cc(NS(=O)(=O)c3ccccc3)ccc2O1 | inactive
44 | C[C@@H]1CN([C@H](C)CO)C(=O)c2cc(NC(=O)CCN3CCOCC3)ccc2O[C@H]1CN(C)S(=O)(=O)c1ccccc1 | inactive
45 | Cc1ccc(S(=O)(=O)N(C)C[C@@H]2Oc3ccc(NS(=O)(=O)c4ccc(F)cc4)cc3CC(=O)N([C@@H](C)CO)C[C@@H]2C)cc1 | inactive
46 | Cc1cc(C(=O)Nc2cccc3c2O[C@@H](CN(C)S(=O)(=O)c2cccs2)[C@H](C)CN([C@H](C)CO)C3=O)n(C)n1 | inactive
47 | CC(=O)N[C@H]1[C@H](Oc2nc3cc(C)ccc3o2)O[C@H](CO)[C@@H](O)[C@@H]1O | inactive
